A structure can be active in one record and inactive in another. Calls of active or inactive are those of the source. How the source made its calls: active means hit-call score of the fitted dose curve at least 0.9, where 1 is the maximum; inactive means score below 0.9.
Key:
[1] = APR_HepG2_P-H2AX_72hr: Apredica 72-hour HepG2 Assay for H2AX Phosphorylation (AID 2282916); conditions: imaging, actives raise or lower the signal;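 further: phospho-histone H2A.x immunostain intensity per cell marking DNA damage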
Outline: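 Human hepatoma HepG2 cells are dosed across ten concentrations (0.39 to 200 uM, 0.5% v/v DMSO) and incubated 72 hr. Phospho-histone H2A.x is then detected by antibody staining alongside c-Jun and Hoechst, and quantified by automated fluorescence imaging.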

[2] = APR_HepG2_MitoMembPot_72hr: Apredica 72-hour HepG2 Assay for Mitochondrial Membrane Potential (AID 2282917); conditions: imaging, actives raise or lower the signal
Outline: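 HepG2 cells exposed 72 h to compounds at 0.39–200 uM (0.5% v/v DMSO, duplicates); MitoTracker Red CMXRos 250 nM loaded 30 min before 3.7% formaldehyde fixation, imaged by HCS fluorescence. Bidirectional fit versus DMSO.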

[3] = APR_HepG2_MitoticArrest_72hr: Apredica 72-hour HepG2 Assay for Mitotic Arrest (AID 2282918); conditions: high-content imaging, actives raise or lower the signal
Outline: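 Using high-content imaging of fixed HepG2 cells, phospho-histone H3 signal was measured following a 72 hr incubation with ten-point compound dilutions up to 200 uM. DMSO served as the negative control and baseline for bidirectional curve fitting.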

[4] = APR_HepG2_MicrotubuleCSK_72hr: Apredica 72-hour HepG2 Assay for Microtubule CSK Stabilty (AID 2282919); conditions: HepG2 microtubule cytoskeleton, high-content imaging, actives raise or lower the signal
Outline: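 Ten-point dosing (0.39–200 uM, 0.5% DMSO) of HepG2 for 72 hr, with taxol as the cytoskeletal positive control. The cells were formaldehyde-fixed and then stained with alpha-tubulin/Cy5 and Hoechst. Imaging at 20x used a −2 um Z offset for tubulin.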

[5] = APR_HepG2_P-H2AX_24hr: Apredica 24-hour HepG2 Assay for H2AX Phosphorylation (AID 2282920); conditions: high-content imaging, actives raise or lower the signal
Outline: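 Human HepG2 liver cells, treated 24 hr with test chemicals (0.39–200 uM, final DMSO 0.5% v/v), are fixed and co-stained for phospho-H2A.x and c-Jun with Hoechst. Imaged intensity is fitted in both directions against DMSO controls.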

[6] = APR_HepG2_StressKinase_72hr: Apredica 72-hour HepG2 Assay for Stress Kinase (AID 2282921); conditions: HepG2 stress kinase (phospho-c-Jun) imaging, actives raise or lower the signal
Outline: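 After a 72 h compound treatment spanning 0.39 to 200 uM, formaldehyde-fixed cells are labelled for phosphorylated c-Jun and nuclei, imaged by automated fluorescence microscopy, and activity is fitted in both directions relative to DMSO controls.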

[7] = APR_HepG2_p53Act_72hr: Apredica 72-hour HepG2 Assay for p53 Activation (AID 2282923); conditions: high-content imaging, actives raise or lower the signal;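 further: average cellular p53 protein immunofluorescence intensity in HepG2 cells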
Outline: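 Imaging-based endpoint: after 72 hr compound exposure (up to 200 uM, 0.5% DMSO), fixed and permeabilized monolayers were labelled with anti-p53 antibody and imaged; signal change in either direction was fitted relative to DMSO controls.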

[8] = APR_HepG2_MitoMass_72hr: Apredica 72-hour HepG2 Assay for Mitochondrial Mass (AID 2282924); conditions: high-content imaging, actives raise or lower the signal;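 further: MitoTracker Red CMXRos stain intensity per cell imaged as mitochondrial mass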
Outline: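 Steps: treat HepG2 72 hr (0.39–200 uM, duplicate wells); load MitoTracker Red CMXRos, 250 nM, 30 min; fix with 3.7% formaldehyde, permeabilise with 0.5% Triton X-100; capture images, nuclei via Hoechst 33342; fit bidirectionally against DMSO.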

[9] = APR_HepG2_NuclearSize_72hr: Apredica 72-hour HepG2 Assay for Nuclear Size (AID 2282925); conditions: high-content imaging, actives raise or lower the signal
Outline: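 Compounds (0.39–200 uM, final DMSO 0.5%) were applied to HepG2 for 72 hr. Cells were then formaldehyde-fixed, permeabilized and labelled with Hoechst 33342. Nuclear diameter was quantified from six images per well.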

[10] = ATG_CRE_CIS: Attagene CIS-FACTORIAL HepG2 Assay for human cAMP Responsive Element (CRE) binding protein 3 (AID 2282926); conditions: HepG2 CRE cis-reporter, Attagene multiplexed mRNA; actives raise or lower the signal
Outline: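 Liver-derived HepG2, transfected with a CRE-containing reporter panel, exposed 24 h; transcript levels sized and quantified by capillary electrophoresis of labelled amplicons; signal changes either way referenced to vehicle.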

[11] = biological target: CCAAT/enhancer-binding protein beta (Homo sapiens) (UniProt P17676); test: ATG_C_EBP_CIS: Attagene CIS-FACTORIAL HepG2 Assay for human CCAAT/Enhancer Binding Protein (C/EBP) beta (AID 2282927); conditions: HepG2 Attagene cis-factorial transcription factor reporter; actives raise or lower the signal
CCAAT/enhancer-binding protein beta (Homo sapiens), sequence (P17676 whole entry, looked up): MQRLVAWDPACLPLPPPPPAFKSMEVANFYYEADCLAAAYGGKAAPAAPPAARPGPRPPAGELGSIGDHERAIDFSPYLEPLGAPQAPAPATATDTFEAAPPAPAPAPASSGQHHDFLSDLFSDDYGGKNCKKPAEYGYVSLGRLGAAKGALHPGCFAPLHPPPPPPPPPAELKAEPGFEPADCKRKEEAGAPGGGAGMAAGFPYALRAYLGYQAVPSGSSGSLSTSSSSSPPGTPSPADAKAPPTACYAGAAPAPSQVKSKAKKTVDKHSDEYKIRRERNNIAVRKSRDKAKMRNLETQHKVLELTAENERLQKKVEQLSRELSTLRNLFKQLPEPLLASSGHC
Outline: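 Following a 24 h incubation with test chemical, transfected HepG2 cells yielded RNA whose reporter transcripts were quantified by RT-PCR and fluorescent capillary electrophoresis, with DMSO serving as baseline for bidirectional fitting.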

[12] = ATG_CMV_CIS: Attagene CIS-FACTORIAL HepG2 Assay for human CMV (Internal Marker) (AID 2282928); conditions: HepG2 CMV promoter reporter, transcription factor profiling; actives raise or lower the signal;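 further: endpoint acts as a background internal control marker rather than a target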
Outline: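 Fluorescence intensity of RT-PCR-derived reporter fragments, resolved by capillary electrophoresis, gives the signal. HepG2 liver cells bearing transfected cis-element reporters were treated 24 h; activity in either direction was fit relative to DMSO-treated controls.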

[13] = ATG_DR4_LXR_CIS: Attagene CIS-FACTORIAL HepG2 Assay for human Liver X Receptor (LXR), DR4 submotif (AID 2282929); conditions: HepG2 Attagene DR4 cis-reporter, mRNA transcription; actives raise or lower the signal
Outline: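 After transient transfection with multiplexed cis-promoter reporter units, HepG2 cells received test chemicals for 24 h. Reporter mRNA induction, detected by fluorescence after RT-PCR and capillary electrophoresis, was scored relative to DMSO.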

[14] = biological target: Aryl hydrocarbon receptor (Homo sapiens) (UniProt P35869); test: ATG_Ahr_CIS: Attagene CIS-FACTORIAL HepG2 Assay for human Aryl Hydrocarbon Receptor (Ahr) (AID 2282930); conditions: HepG2 AhR cis-factorial reporter transcription; actives raise or lower the signal
Aryl hydrocarbon receptor (Homo sapiens), sequence (P35869 whole entry, looked up): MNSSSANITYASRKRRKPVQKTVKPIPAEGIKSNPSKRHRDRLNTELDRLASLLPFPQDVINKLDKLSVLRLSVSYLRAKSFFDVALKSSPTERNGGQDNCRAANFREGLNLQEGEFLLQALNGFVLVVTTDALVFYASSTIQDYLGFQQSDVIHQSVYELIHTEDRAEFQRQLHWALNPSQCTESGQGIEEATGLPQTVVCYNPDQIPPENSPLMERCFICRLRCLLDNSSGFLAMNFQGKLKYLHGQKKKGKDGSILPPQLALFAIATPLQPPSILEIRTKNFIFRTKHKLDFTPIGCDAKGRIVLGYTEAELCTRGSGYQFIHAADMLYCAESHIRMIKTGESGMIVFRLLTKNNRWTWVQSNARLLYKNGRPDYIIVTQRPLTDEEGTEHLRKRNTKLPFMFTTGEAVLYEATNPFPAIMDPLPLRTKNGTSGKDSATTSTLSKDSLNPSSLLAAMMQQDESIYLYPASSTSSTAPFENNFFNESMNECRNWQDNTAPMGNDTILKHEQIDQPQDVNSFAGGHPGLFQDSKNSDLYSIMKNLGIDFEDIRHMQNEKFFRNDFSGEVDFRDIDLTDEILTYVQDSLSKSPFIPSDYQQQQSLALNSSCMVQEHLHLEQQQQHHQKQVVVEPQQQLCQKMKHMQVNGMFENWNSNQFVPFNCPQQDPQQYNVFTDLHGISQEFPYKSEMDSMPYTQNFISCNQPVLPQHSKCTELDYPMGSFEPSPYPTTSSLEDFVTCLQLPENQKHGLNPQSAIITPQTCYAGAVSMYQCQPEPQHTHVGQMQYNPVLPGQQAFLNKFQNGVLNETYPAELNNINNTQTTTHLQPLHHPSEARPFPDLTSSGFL
Outline: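 Values derive from bidirectional fitting against DMSO negative control. Underlying signal: cis-element reporter mRNA in transiently transfected HepG2, harvested 24 h post-dose and measured by RT-PCR plus capillary electrophoresis.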

[15] = ATG_AP_2_CIS: Attagene CIS-FACTORIAL HepG2 Assay for human Activator Protein 2 (AP-2) (AID 2282932); conditions: HepG2 AP-2 cis-reporter, Attagene transcription factor profiling; actives raise or lower the signal
Outline: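 Cells (HepG2) transfected with promoter-driven reporter constructs, treated 24 h. Total RNA reverse-transcribed, reporter cDNA PCR-amplified, FAM-labelled by primer extension, digested, resolved by capillary electrophoresis. Activity fitted both directions versus DMSO.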

[16] = ATG_BRE_CIS: Attagene CIS-FACTORIAL HepG2 Assay for human Bone Morphogenetic Protein (BMP) Response Element (BRE) (AID 2282933); conditions: HepG2 BMP response element reporter, Attagene transcription factor profiling; actives raise or lower the signal
Outline: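 HepG2 cells transiently transfected with CIS reporter units (endogenous TF activity, BMP response element), dosed 24 h. Reporter mRNA quantified by RT-PCR, fluorescent labelling and capillary electrophoresis; bidirectional fit vs DMSO baseline.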

[17] = biological target: Retinoic acid receptor alpha (Homo sapiens) (UniProt P10276); test: ATG_DR5_RAR_CIS: Attagene CIS-FACTORIAL HepG2 Assay for human Retinoic Acid Receptor Alpha (RARE), DR5 submotif (AID 2282934); conditions: HepG2 Attagene cis-factorial RARE DR5 reporter, mRNA; actives raise or lower the signal;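 on AC50: reporter responds to endogenous RAR alpha beta and gamma in HepG2 not RARA alone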
Retinoic acid receptor alpha (Homo sapiens), sequence (P10276 whole entry, looked up): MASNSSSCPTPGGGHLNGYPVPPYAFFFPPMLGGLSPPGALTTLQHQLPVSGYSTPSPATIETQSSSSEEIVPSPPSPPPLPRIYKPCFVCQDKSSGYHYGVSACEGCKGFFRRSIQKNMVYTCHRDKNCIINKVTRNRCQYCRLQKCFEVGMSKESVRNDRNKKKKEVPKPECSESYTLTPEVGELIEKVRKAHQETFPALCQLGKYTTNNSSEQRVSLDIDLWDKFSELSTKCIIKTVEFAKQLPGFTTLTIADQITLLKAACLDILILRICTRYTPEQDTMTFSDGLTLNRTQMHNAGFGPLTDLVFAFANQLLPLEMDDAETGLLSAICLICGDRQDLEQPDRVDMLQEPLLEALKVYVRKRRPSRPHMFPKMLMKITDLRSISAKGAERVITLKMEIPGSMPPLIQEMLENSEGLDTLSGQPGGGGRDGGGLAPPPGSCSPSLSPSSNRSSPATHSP
Outline: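 Endpoint fitted in both directions relative to DMSO as negative control. It reflects DR5 cis-element reporter mRNA induction in transiently transfected HepG2 cells, measured 24 h after dosing through RT-PCR and fluorescent capillary electrophoresis.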

[18] = ATG_AP_1_CIS: Attagene CIS-FACTORIAL HepG2 Assay for human Activator Protein 1 (AP-1) (AID 2282931); conditions: HepG2 Attagene cis-factorial AP-1 reporter mRNA; actives raise or lower the signal
Outline: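 After 24 h incubation with test chemical, RNA from transfected HepG2 cells was reverse-transcribed, amplified, fluorescently labelled and digested before capillary electrophoresis. Reporters were driven by cis-regulatory promoters; activity fitted bidirectionally versus DMSO.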

[19] = biological target: Transcription factor E2F1 (Homo sapiens) (UniProt Q01094); test: ATG_E2F_CIS: Attagene CIS-FACTORIAL HepG2 Assay for human E2F Transcription Factor 1 (AID 2282935); conditions: HepG2 Attagene cis-reporter, E2F reporter RNA transcripts; actives raise or lower the signal
Transcription factor E2F1 (Homo sapiens), sequence (Q01094 whole entry, looked up): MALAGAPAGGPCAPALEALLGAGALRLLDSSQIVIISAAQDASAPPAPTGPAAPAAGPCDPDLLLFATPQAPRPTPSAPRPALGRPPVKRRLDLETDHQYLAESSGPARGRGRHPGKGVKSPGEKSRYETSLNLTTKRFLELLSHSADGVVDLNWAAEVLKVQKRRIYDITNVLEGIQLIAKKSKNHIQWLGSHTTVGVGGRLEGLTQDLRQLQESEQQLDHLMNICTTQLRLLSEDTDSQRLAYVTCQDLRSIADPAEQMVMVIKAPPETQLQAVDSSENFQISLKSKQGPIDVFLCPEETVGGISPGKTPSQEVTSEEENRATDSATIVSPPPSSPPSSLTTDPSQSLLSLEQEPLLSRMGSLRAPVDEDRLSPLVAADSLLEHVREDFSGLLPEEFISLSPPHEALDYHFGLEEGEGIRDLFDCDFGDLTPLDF
Outline: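 First, HepG2 cells were transfected with reporter transcription units. Next, they were dosed for 24 h. Then RNA was isolated, converted to cDNA, PCR-amplified, FAM-labeled, HpaI-digested and analyzed by capillary electrophoresis.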

Measured: AC50

CCCCCCOC(=O)c1ccccc1C(=O)OCCCCCC
active: [4] 102 µM
not listed: [18] | [19]
inactive: all other assays above

CCC(C)c1cc([N+](=O)[O-])cc([N+](=O)[O-])c1O (stereo not drawn)
inactive: [3] | [4] | [6] | [7] | [9] | [13] | [14] | [15] | [19]
active: [1] 69.7 µM | [2] 111 µM | [5] 67.4 µM | [8] 72.3 µM | [10] 14 µM | [11] 12.5 µM | [12] 19.6 µM | [18] 10.6 µM | [16] 11.8 µM | [17] 13.2 µM

CCOC(=O)C(O)(c1ccc(Cl)cc1)c1ccc(Cl)cc1
active: [1] 48.1 µM | [3] 48.5 µM | [5] 77.5 µM | [7] 49.4 µM | [9] 105 µM | [13] 8.72 µM | [14] 8.63 µM
inactive: all other assays above

Cc1cccc(C)c1N
not listed: [19]
inactive: all other assays above

OCC(O)CO
inactive: [10] | [11] | [12] | [13] | [14] | [18] | [15] | [16] | [17]
active: [14] 33.3 µM

ClC1=C(Cl)[C@]2(Cl)[C@@H]3[C@H]4C[C@H]([C@@H]5O[C@H]45)[C@@H]3[C@@]1(Cl)C2(Cl)Cl
active: [13] 5.08 µM | [17] 1.14 µM
not listed: [18] | [19]
inactive: all other assays above

CCOCCOC(C)=O
inactive: all assays above

CC#Cc1cc(C)nc(Nc2ccccc2)n1
active: [7] 103 µM | [13] 75 µM | [14] 23 µM
not listed: [19]
inactive: all other assays above

CCCN(CCC)N=O
inactive: all assays above

ClC1=C(Cl)[C@]2(Cl)[C@@H]3[C@@H](Cl)[C@H]4O[C@H]4[C@@H]3C1(Cl)C2(Cl)Cl
active: [1] 48.2 µM | [3] 51.6 µM | [5] 62.3 µM | [7] 54.5 µM | [12] 33.7 µM | [13] 8.22 µM | [18] 35.9 µM | [17] 3.4 µM
not listed: [19]
inactive: all other assays above

ClC1=C(Cl)[C@]2(Cl)[C@@H]3[C@@H]4C[C@@H]([C@H]5O[C@@H]45)[C@@H]3[C@@]1(Cl)C2(Cl)Cl
active: [1] 41 µM | [3] 32.6 µM | [13] 16.7 µM | [17] 0.571 µM
not listed: [18] | [19]
inactive: all other assays above

c1cc2ccc3cccc4ccc(c1)c2c34
active: [1] 104 µM | [9] 113 µM | [14] 68.7 µM | [17] 7.9 µM
not listed: [18] | [19]
inactive: all other assays above
